Reference: PubChem BioAssay (NCATS)
Records with an inconclusive call do not appear. Calls of active or inactive are those of the source. Unless noted, calls come from the whole dose curve; as a rule, active = well fitted curve in the direction sought with a large enough effect; inconclusive = small, poorly fitted or top-dose-only effect, or another doubt; inactive = no such curve, though single readings can be large; an effect the other way counts as inactive or inconclusive.

Legend:
[1] = molecular target: Thioredoxin reductase 1, cytoplasmic (Rattus norvegicus) (UniProt O89049); experiment: qHTS Assay for Substrates of Mammalian Selenoprotein Thioredoxin Reductase 1 (TrxR1) (AID 488772);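 note: series mostly up to about 57 µM; a drop in NADPH fluorescence below the no-compound background marks a TrxR1 substrate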
Method in brief: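 In this dual-purpose format, potential substrates are identified from the first fluorescence read after selenite addition, not from the 8-minute delta. Rat enzyme is preincubated with NADPH and then with compound at ~22 deg C.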

[2] = molecular target: Thioredoxin reductase 1, cytoplasmic (Rattus norvegicus) (UniProt O89049); experiment: qHTS Assay for Inhibitors of Mammalian Selenoprotein Thioredoxin Reductase 1 (TrxR1) (AID 488773);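 note: drop in NADPH fluorescence over an 8 min run after selenite addition; series mostly up to about 57 µM; nearly all actives have a fitted effect of over 40% in size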
Method in brief: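 Inhibition is scored from the loss of NADPH fluorescence between first and last reads of an 8-min kinetic run. Selenite (400 uM) was the substrate, added after 15 min compound preincubation at room temperature.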

[3] = molecular target: Flap endonuclease 1 (Homo sapiens) (UniProt P39748); experiment: qHTS Validation Assay for the Inhibitors of Human Flap endonuclease 1 (FEN1) (AID 488816)
Method in brief: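 Enzyme reagent 10 nM; cpds pinned; 15 min RT preinc.; substrate 50 nM final; reads t=0 and 15 min; no-enzyme buffer wells as neg. control; normalized data, 4-parameter Hill fit.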

[4] = molecular target: M-phase phosphoprotein 8 (Homo sapiens) (UniProt Q99549); experiment: qHTS Validation Assay for Inhibitors for MPP8 Chromodomain Interactions with Methylated Histone Tails (AID 488949);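 note: AlphaScreen signal from MPP8 chromodomain bound to biotinylated H3K9me3 peptide; top concentration of the series differs between compounds; nearly all actives have a fitted effect of over 55% in size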
Method in brief: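 Disruption of the preformed MPP8–trimethyl-H3K9 peptide complex (both 50 nM, 30 min, RT) is measured after 30 min compound exposure, using AlphaScreen proximity beads; aurintricarboxylic acid titration serves as plate control.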

[5] = molecular target: Methanococcus maripaludis chaperonin (MmCpn) (UniProt Q6LX38); experiment: High-Throughput Screening for Modulators of Cytosolic Chaperonin Activity: MmCpn Primary Screen (AID 488978);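 note: 50 nM MmCpn enzyme hydrolysing 30 µM ATP at 37 °C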
Method in brief: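 Measures ATPase turnover of the M. maripaludis chaperonin (50 nM final) against 30 uM ATP over 10 min at 37C, with compound added 5 min beforehand at room temperature. ADP is quantified by HTRF immunodetection.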

[6] = molecular target: D(1A) dopamine receptor (Homo sapiens) (UniProt P21728); experiment: HTS Assay for Allosteric Agonists of the Human D1 Dopamine Receptor: Primary Screen for Agonists (AID 488981)
Method in brief: (§1)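 Tetracycline-induced HEK293 Trex D1 cells with forced coupling to calcium, loaded with no-wash calcium dye; kinetic fluorescence read 180 s after compound addition for agonism, then a further 180 s after an EC20 dopamine challenge for potentiation.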

[7] = molecular target: D(1A) dopamine receptor (Homo sapiens) (UniProt P21728); experiment: HTS Assay for Allosteric Agonists of the Human D1 Dopamine Receptor: Primary Screen for Potentiators (AID 488982)
Method in brief: as §1

[8] = molecular target: D(1A) dopamine receptor (Homo sapiens) (UniProt P21728); experiment: HTS Assay for Allosteric Agonists of the Human D1 Dopamine Receptor: Primary Screen for Antagonists (AID 488983);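 note: calcium flux response to an EC80 dopamine challenge measured with no-wash dye; nearly all actives have a fitted effect of over 65% in size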
Method in brief: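 Calcium-flux read-out in inducible HEK293 T-REx cells expressing D1, dye-loaded 30–90 min at room temperature. Kinetic reads: 180 s after compound (agonist phase), then 180 s after an EC80 dopamine challenge.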

[9] = Validation screen for small molecules that induce genotoxicity in human embryonic kidney (HEK293T) cells expressing luciferase-tagged ELG1 (AID 493106)
Method in brief: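 ELG1-luciferase reporter readout (ONE-Glo, 30 min, room temperature) after 16 hr compound treatment at 37 °C of HEK293T cells at 2,000 per well. Rising luminescence flags genotoxic stress.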

[10] = qHTS for Inhibitors of Cell Surface uPA Generation: Validation Assay (AID 493164);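 note: RAW 264.7 macrophage cells exposed to compound for 18 h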
Method in brief: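 ATP-Lite luminescence read-out: ATP remains high when uPA activity-dependent LF translocation into the cytoplasm is blocked. RAW 264.7 cells, 18 h compound exposure at 37 C; 7-point titration, 2.45 nM to 38.3 uM final.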

[11] = molecular target: Peptidyl-prolyl cis-trans isomerase NIMA-interacting 1 (Homo sapiens) (UniProt Q13526); experiment: qHTS Validation Assay to Find Inhibitors of Pin1 (AID 504536; active = well fitted inhibition curve with a large enough effect in the polarisation, with a control signal flat, not every such curve was filed as active; the % refers to the polarisation)
Method in brief: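 Fluorescence polarization competition: compounds (titration) displace HiFluor-488-labeled Pin1-1b peptide from Pin1 (0.3 uM final) in pH 7.5 HEPES buffer with DTT, 10 min at room temperature; %Activity normalized to no-enzyme wells, curves fitted.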

[12] = molecular target: Phosphoglycerate kinase, glycosomal (Trypanosoma brucei brucei) (UniProt P07378); experiment: qHTS Validation Assay to Find Inhibitors of Phosphoglycerate Kinase (AID 504547)
Method in brief: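 Compounds are pinned into the substrate/PGK mixture, and GAPDH (100nM final) is added to start the reaction by producing 1,3-BPG. After 60 minutes at room temperature, Kinase-Glo Plus is added and luminescence is measured 10 minutes later.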

[13] = molecular target: phosphoglycerate mutase (Leishmania major) (UniProt Q4Q090); experiment: qHTS Validation Assay to Find Inhibitors of Phosphoglycerate Mutase (AID 504548); note: series mostly up to about 58 µM
Method in brief: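 Lm PGAM at 1.25 nM final with substrate in 100 mM TEA pH 7.6, 5 mM MgCl2, 0.01% Tween-20; 45 min at room temperature. Kinase-GloPlus added, 10 min, end-point luminescence read.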

[14] = molecular target: Ubiquitin carboxyl-terminal hydrolase 1 (Homo sapiens) (UniProt O94782); experiment: Inhibitors of USP1/UAF1: Pilot qHTS (AID 504865);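 note: rhodamine fluorescence freed from ubiquitin-rhodamine substrate followed over time; top concentration of the series differs between compounds; nearly all actives have a fitted effect of over 35% in size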
Method in brief: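 Kinetic fluorescence assay: 1nM USP1/UAF1, 15 min compound preincubation, then 150nM Ub-Rho; 480/540 nm.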

[15] = molecular target: Glutaminase kidney isoform, mitochondrial (Homo sapiens) (UniProt O94925); experiment: qHTS for Inhibitors of Glutaminase (GLS): LOPAC Validation (AID 624146);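 note: glutamate product detected by oxidase and peroxidase coupled Amplex red fluorescence gain; series mostly up to about 46 µM; nearly all actives have a fitted effect of over 60% in size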
Method in brief: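 Glutamate formation by hKGA was monitored fluorometrically using coupled glutamate oxidase, HRP and Amplex Red. Substrate was added as 1 mM L-glutamine solution; incubation was 30 min at RT after an initial read.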

[16] = qHTS of Trypanosoma Brucei Inhibitors: LOPAC Validation (AID 624147)
Method in brief: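 Glycolytic pyruvate kinase of T. brucei was incubated with substrate, test compound and 130 uM ADP for 45 minutes at room temperature. Luminescent Kinase-Glo Plus signal was measured after 10 minutes.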

[17] = molecular target: Glucagon-like peptide 1 receptor (Homo sapiens) (UniProt P43220); experiment: qHTS of GLP-1 Receptor Agonists: LOPAC Validation (AID 624148);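 note: higher luminescence signal means agonism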
Method in brief: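 HEK293 cells stably co-expressing GLP-1R and a cAMP-responsive luciferase reporter, plated 12 hours before compound, then incubated 4-6 hr at 37 deg C. Luminescence read 12 min after detection reagent.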

[18] = qHTS of Nrf2 Activators: LOPAC Validation (AID 624149)
Method in brief: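 Luciferase signal from ARE activation, read with Steady-Glo after 30 min at room temperature. Compounds were pin-transferred onto AREc32_Fluc cells (1000/well, OPTI-MEM/5% FBS, seeded overnight) and left 24 hr at 37 deg C.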

[19] = HTS Assay for Allosteric Antagonists of the Human D2 Dopamine Receptor: Hit Validation in HTRF (AID 624455);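 note: stable D1 dopamine receptor cell line scored for blocking the D1 response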
Method in brief: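 Inhibition of the D1-mediated response was measured by HTRF. Cells used were a line stably expressing the D1 dopamine receptor.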

Measured: Potency

Sequence of D(1A) dopamine receptor (Homo sapiens) (P21728 whole entry, looked up): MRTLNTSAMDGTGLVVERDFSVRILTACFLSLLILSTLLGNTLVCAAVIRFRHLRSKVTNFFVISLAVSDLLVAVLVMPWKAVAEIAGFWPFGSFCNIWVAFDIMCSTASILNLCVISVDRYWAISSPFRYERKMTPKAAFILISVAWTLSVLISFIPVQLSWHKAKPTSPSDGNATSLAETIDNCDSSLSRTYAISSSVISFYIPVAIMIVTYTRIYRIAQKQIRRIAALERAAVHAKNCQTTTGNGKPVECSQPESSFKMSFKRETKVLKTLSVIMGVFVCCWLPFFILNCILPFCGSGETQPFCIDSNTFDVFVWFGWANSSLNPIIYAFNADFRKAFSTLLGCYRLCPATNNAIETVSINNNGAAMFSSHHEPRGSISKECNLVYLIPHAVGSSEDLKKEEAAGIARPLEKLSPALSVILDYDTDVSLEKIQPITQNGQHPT
Sequence of Thioredoxin reductase 1, cytoplasmic (Rattus norvegicus) (O89049 whole entry, looked up): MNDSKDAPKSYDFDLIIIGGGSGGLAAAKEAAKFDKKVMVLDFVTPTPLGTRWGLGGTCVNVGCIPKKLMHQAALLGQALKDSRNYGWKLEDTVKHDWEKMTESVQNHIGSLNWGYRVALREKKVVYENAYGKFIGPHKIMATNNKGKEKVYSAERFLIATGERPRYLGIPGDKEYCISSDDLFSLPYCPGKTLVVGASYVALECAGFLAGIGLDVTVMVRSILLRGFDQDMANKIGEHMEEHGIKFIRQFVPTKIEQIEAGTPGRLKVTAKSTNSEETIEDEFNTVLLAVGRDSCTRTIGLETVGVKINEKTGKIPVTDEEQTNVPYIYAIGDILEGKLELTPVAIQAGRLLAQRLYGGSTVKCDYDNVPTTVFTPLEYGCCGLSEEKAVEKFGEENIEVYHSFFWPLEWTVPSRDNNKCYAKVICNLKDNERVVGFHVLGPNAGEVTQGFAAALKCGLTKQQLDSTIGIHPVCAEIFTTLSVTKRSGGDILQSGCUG
Sequence of Ubiquitin carboxyl-terminal hydrolase 1 (Homo sapiens) (O94782 whole entry, looked up): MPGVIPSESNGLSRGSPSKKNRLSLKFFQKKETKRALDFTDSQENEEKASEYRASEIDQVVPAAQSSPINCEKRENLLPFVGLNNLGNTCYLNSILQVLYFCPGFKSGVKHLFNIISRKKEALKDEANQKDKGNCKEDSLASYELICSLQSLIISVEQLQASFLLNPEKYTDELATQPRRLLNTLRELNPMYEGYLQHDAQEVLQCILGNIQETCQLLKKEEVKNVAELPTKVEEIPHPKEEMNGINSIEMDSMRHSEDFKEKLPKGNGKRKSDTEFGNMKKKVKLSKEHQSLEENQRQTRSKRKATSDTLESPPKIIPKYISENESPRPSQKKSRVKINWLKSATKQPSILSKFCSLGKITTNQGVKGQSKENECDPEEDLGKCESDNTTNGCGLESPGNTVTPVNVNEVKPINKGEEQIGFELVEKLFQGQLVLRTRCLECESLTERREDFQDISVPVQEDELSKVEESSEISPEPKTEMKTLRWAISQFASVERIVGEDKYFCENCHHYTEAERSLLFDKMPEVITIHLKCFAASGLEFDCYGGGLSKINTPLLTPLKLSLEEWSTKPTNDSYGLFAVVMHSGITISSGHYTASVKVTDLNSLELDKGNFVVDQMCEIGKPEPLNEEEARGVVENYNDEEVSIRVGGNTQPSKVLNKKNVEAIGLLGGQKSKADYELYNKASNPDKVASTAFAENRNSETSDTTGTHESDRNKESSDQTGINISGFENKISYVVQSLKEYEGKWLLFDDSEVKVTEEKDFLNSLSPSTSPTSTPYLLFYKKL
Sequence of Glucagon-like peptide 1 receptor (Homo sapiens) (P43220 whole entry, looked up): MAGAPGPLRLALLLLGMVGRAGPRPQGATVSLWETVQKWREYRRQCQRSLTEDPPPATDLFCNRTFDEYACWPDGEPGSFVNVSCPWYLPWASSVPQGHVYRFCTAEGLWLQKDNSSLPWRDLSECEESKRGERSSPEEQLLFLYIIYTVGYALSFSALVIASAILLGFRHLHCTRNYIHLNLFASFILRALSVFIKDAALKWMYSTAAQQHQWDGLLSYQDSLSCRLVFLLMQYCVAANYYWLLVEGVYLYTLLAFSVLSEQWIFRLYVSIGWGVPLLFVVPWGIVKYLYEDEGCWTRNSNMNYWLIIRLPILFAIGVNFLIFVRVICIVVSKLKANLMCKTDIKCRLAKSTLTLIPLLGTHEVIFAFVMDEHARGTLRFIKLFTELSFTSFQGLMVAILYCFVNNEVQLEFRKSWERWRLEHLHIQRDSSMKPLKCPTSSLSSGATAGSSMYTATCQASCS
Sequence of Phosphoglycerate kinase, glycosomal (Trypanosoma brucei brucei) (P07378 whole entry, looked up): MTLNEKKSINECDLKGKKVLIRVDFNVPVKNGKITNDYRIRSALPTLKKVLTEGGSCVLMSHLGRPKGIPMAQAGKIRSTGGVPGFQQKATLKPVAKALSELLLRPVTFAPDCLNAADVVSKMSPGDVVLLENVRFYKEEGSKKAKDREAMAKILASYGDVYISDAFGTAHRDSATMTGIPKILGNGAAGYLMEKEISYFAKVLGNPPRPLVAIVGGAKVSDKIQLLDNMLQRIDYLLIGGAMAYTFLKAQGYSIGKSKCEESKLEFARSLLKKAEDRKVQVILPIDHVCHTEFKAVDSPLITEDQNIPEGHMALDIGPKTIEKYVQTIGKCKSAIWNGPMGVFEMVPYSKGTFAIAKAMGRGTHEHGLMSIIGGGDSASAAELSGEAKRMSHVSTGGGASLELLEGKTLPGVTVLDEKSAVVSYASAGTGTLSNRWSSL
Sequence of M-phase phosphoprotein 8 (Homo sapiens) (Q99549 whole entry, looked up): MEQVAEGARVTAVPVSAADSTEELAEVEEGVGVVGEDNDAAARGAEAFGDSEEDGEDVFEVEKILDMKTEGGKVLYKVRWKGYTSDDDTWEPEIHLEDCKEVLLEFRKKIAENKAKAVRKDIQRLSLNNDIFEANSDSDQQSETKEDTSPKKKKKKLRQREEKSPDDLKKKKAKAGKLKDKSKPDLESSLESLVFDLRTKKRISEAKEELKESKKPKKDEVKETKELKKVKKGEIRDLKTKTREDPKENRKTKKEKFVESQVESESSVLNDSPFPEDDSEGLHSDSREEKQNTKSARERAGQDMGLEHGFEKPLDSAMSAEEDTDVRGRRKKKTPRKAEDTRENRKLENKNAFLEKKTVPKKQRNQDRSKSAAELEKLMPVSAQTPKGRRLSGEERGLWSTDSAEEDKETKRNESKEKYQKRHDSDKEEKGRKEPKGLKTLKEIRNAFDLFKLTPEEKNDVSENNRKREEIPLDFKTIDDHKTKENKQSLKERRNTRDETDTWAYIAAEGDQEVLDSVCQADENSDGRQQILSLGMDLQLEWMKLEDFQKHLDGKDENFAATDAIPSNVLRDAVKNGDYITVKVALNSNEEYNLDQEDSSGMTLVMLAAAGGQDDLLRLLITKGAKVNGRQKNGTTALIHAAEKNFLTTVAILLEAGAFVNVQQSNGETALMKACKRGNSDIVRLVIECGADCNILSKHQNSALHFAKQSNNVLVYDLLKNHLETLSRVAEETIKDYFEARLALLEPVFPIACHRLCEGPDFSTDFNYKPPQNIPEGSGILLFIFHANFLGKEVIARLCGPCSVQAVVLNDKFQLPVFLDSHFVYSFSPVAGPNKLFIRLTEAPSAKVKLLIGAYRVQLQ
Sequence of Methanococcus maripaludis chaperonin (MmCpn) (Q6LX38 1-543): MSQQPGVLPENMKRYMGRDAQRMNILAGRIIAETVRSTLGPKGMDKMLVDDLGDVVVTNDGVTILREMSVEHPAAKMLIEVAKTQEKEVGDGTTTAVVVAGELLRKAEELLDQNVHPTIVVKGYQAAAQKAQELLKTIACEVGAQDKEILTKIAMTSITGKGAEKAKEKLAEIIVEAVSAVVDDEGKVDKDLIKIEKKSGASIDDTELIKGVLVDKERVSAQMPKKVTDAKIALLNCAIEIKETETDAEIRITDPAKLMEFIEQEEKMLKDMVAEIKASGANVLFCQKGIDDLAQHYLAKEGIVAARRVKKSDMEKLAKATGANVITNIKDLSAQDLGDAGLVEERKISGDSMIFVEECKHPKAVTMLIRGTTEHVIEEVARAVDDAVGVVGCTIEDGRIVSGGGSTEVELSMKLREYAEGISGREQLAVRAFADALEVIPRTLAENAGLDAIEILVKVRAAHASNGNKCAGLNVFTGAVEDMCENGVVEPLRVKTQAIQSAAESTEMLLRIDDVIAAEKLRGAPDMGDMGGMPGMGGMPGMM
Sequence of phosphoglycerate mutase (Leishmania major) (Q4Q090 1-553): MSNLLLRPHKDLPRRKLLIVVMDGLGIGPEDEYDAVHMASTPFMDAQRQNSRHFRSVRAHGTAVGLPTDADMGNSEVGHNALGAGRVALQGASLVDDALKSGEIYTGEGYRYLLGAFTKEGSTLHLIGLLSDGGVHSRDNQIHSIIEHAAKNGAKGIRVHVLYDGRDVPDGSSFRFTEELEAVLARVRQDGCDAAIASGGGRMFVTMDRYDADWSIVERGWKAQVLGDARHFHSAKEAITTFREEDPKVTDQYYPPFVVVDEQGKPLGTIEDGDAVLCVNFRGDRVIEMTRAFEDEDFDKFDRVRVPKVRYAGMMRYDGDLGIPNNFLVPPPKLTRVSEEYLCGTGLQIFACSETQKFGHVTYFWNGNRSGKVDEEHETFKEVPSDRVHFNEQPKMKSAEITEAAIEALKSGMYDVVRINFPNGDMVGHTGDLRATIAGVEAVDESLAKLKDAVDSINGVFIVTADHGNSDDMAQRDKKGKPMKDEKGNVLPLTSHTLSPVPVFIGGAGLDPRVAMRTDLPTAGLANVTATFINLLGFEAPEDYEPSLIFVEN
Sequence of Flap endonuclease 1 (Homo sapiens) (P39748 whole entry, looked up): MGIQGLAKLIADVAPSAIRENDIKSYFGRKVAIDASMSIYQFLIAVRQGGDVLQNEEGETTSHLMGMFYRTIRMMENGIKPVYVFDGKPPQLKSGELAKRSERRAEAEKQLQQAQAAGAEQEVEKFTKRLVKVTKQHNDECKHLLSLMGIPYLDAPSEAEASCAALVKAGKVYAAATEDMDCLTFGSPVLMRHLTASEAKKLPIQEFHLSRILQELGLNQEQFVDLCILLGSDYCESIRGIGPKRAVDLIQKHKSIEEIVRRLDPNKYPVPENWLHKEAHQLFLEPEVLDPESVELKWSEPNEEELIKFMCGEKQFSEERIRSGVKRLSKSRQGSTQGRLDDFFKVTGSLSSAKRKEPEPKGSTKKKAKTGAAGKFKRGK

CC[C@@H](CO)Nc1nc(NCc2ccccc2)c2ncn(C(C)C)c2n1
inactive: [1] | [2] | [3] | [4] | [5] | [6] | [7] | [8] | [9] | [10] | [11] | [12] | [13] | [14] | [15] | [16] | [17] | [18] | [19]
